NSD2 inh: inhibitors of human NSD2 methyltransferase; O96028; NSD2-SET H3K36me1 DELFIA fluorescence, biochemical; inhibition, % at 12.5 µM; 0.07% of 44,000 active; AID 624260; in the data active = inhibition above about 54%, passing the limit was not always enough;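 also: inhibitors reduce the monomethyl H3K36 fluorescence signal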
Hits are given with their value; – = inactive. Shown is part of a subset that was picked to be rich in hits.

SMILES | NSD2 inh
C[C@@H]1O[C@@H](Oc2cc(O)c3c(=O)c(O[C@@H]4O[C@@H](C)[C@H](O)[C@@H](O[C@@H]5OC[C@@H](O)[C@H](O)[C@H]5O)[C@H]4O[C@@H]4O[C@H](CO)[C@@H](O)[C@H](O)[C@H]4O)c(-c4ccc(O)c(O)c4)oc3c2)[C@H](O)[C@H](O)[C@H]1O | –
CCOc1ccc(NC(=O)N(Cc2cn(C)c3ccccc23)C2CCCCC2)cc1 | –
CC/C(=C(/c1ccccc1)c1ccc(OCCN(C)C)cc1)c1ccccc1 | 57.9
COC(=O)c1c(C)cc2c(c(C)c1=O)OC1(C2)C(C)CCC2C(C)(C)OC(=O)C=CC21C (configuration not stated) | –
OC[C@H]1O[C@@H](Oc2ccc3c(c2)OC[C@H]2c4cc5c(cc4O[C@@H]32)OCO5)[C@H](O)[C@@H](O)[C@@H]1O | 68
C[C@H](CO)N1C[C@H](C)[C@@H](CN(C)S(=O)(=O)c2ccc(F)cc2)OCCCC[C@H](C)Oc2ccc(NC(=O)Nc3ccccc3)cc2C1=O | –
O=C(CCNc1ccc(Cl)c(C(F)(F)F)c1)c1ccccc1 | –
Cc1ccc(F)cc1N1C(=O)COCC1=O | –
Cc1sc2c(c1C)-c1nc(SCC(=O)C(C)(C)C)ncc1S(=O)(=O)N2C | –
COC(=O)C1=CO[C@@H](O[C@@H]2O[C@H](CO)[C@@H](O)[C@H](O)[C@H]2O)[C@H]2[C@@H]1[C@H](OC(C)=O)C[C@]2(C)O | –
COC(=O)C1=COC(OC2OC(CO)C(O)C(O)C2O)C2C1C=CC2(O)CO (configuration not stated) | 60.2
COc1cc(/C=C/C=N/NC(=O)CCCCCCC(=O)Nc2ccccc2O)ccc1O | –
COc1cc(C2c3c(cc(OC)c(O)c3OC)CC(CO)C2COC2OC(CO)C(O)C(O)C2O)cc(OC)c1O (configuration not stated) | 76
CC1(C)CC[C@]2(C(=O)O[C@@H]3O[C@H](CO)[C@@H](O)[C@H](O)[C@H]3O)CC[C@]3(C)C(=CCC4[C@@]5(C)C[C@@H](O)[C@H](O)[C@@](C)(CO)C5[C@H](O)C[C@]43C)C2[C@@H]1O (some centres not stated) | 62.4
CC(C)(C)OC(=O)Nc1ccc(/C=N/NC(=O)c2ccc(C(=O)NO)cc2)cc1 | –
O=C(N/N=C/c1cc(Cl)cc(Cl)c1O)c1ccccc1O | –
C=C(CCCCCCCC(=O)O)C(=O)OC | –
COc1ccc(/C=N\NC(=O)c2ccccc2O)c(O)c1 | –
Cn1c(=O)c2c(nc(Sc3nnc(N)s3)n2C)n(C)c1=O | –
COCc1cc(C)n(CC(=O)Nc2cc(Cl)ccc2OC)c(=O)c1C#N | –
Oc1ccc2c(c1O)OCC1c3cc4c(cc3OC21)OCO4 (configuration not stated) | –
CC(O)c1cc(-c2ccc(Cl)cc2Cl)no1 (configuration not stated) | –
O=C(/C=C/c1ccc(OCc2ccc(Cl)cc2)cc1)NO | –
O=C(NO)c1cccc(C(=O)N/N=C/c2ccc(O)c3ccccc23)c1 | –
C=C1C(=O)OC2CC(C)C3(/C=C/C(C)=O)OC3CC12 (configuration not stated) | –
O=C(CCc1ccc(O)cc1)CC(CCc1ccc(O)cc1)O[C@@H]1OC[C@@H](O)[C@H](O)[C@H]1O (some centres not stated) | –
COc1cc(C2c3c(cc(OC)c(O)c3OC)CC(CO)C2COC2OCC(O)C(O)C2O)cc(OC)c1O (configuration not stated) | –
O=C(CCCCC(=O)N/N=C/c1ccncc1Br)NO | –
O=C(CCCCCC(=O)N/N=C/c1ccc(Br)o1)NO | –
O=C(CCCCC(=O)N/N=C/c1ccc2ccccc2c1)NO | –
